From PubChem BioAssay AID485297 (National Center for Advancing Translational Sciences (NCATS), 2010) come the findings set out here.

Hit rate of the full screen: of about 320,000 compounds, about 9,100 (2.8%) were called active. Roughly 3% stayed inconclusive and do not appear here. The full list was thinned out, with actives kept by preference. Values without a mark were called inactive. Calls come from the whole dose curve; as a rule, active = well fitted activation curve with a large enough effect; inconclusive = small, poorly fitted or top-dose-only effect; inactive = no such curve, though single readings can be large or run the other way.
Potency is the fitted concentration of half-maximal effect.

The assay in a line: qHTS Assay for Rab9 Promoter Activators. For activation, negative = inhibition: % of control where 0% means no effect. Note: nearly all actives have a fitted effect of over 60% in size. Particulars: Huh7 Rab9 promoter-luciferase reporter, luminescence, 24 h; series mostly up to 9.22 µM; activation, negative = inhibition: at the top concentration. A digest of the protocol: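 Stable Rab9-luc Huh7, 1500 cells/well, 2 h settle; cmpd in DMSO, 24 h, 37 °C/5% CO2; luciferase reagent 10 min RT; luminescence.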
Turning to `CN(C(=O)COC(=O)Cn1cnc2c1c(=O)n(C)c(=O)n2C)C1(C#N)CCCCC1`, the “activation, negative = inhibition” value was 2.9%.

As to `CCOc1ccccc1NC(=O)Cc1cccs1`, the “activation, negative = inhibition” value is -0.154%.

As for `CN(CC(=O)NCCc1ccc(F)cc1)CC(=O)Nc1ccc(F)c(F)c1F`, the “activation, negative = inhibition” value is -3.52%.

Turning to `CC(C)N(Cc1nnc(-c2ccccc2Br)o1)C(=O)c1cc(Cl)nc2ccccc12`, the “activation, negative = inhibition” value is -1.96%.

`COc1cc2c(cc1OC)CN(C(C)C(=O)Nc1cccc(S(=O)(=O)N3CCOCC3)c1)CC2` (stereo not given): the “activation, negative = inhibition” value was -1.59%.

In the case of `COc1cccc(-c2nc(CS(=O)CC(=O)NCc3ccc(F)cc3)c(C)o2)c1` (stereo not given), the “activation, negative = inhibition” value was -0.564%.

With `CCOC(=O)/C(C#N)=C/c1ccc(N2CCCCC2)cc1`, the Potency was 3160 nM (active).

Turning to `COc1ccc(C(=O)Nc2nc(-c3ccc(S(=O)(=O)N4CCOCC4)cc3)cs2)cc1`, the “activation, negative = inhibition” value is -10.1%.

On to `COc1ccc(OC)c(-c2csc(-c3cccs3)n2)c1`, for which the “activation, negative = inhibition” value is 5.35%.

As to `CC(C)c1ccc(Nc2nnc(SCC(=O)c3nnc(-c4ccccc4)o3)s2)cc1`, the Potency is 4470 nM (active).

For `O=C(c1cc2ccccc2o1)N1CCN(S(=O)(=O)c2ccc(Cl)s2)CC1`, the “activation, negative = inhibition” value was -5.02%.

Turning to `CSCCC(NC(=O)c1ccccc1)C(=O)N1CCN(Cc2ccc(Cl)cc2)CC1` (stereo not given), the “activation, negative = inhibition” value was -0.803%.

For the molecule `O=C(Nc1cccnc1Cl)c1cc(-c2ccccc2O)on1`, the “activation, negative = inhibition” value is 14.7%.

As for `CCOC(=O)Cc1csc(SCC(=O)Nc2ccc(C)cc2F)n1`, the “activation, negative = inhibition” value was -0.949%.

Consider `CC1(C)CC(=O)C=C(c2ccc(Cl)c(C(F)(F)F)c2)C1`, for which the “activation, negative = inhibition” value is -1.53%.

In the case of `COc1ccc(NS(=O)(=O)c2cccc(C(=O)NCCc3ccc(S(N)(=O)=O)cc3)c2)cc1`, the “activation, negative = inhibition” value was -6.22%.

In the case of `COc1cc(OC)cc(C(=O)OCC(=O)Nc2ccc(F)cc2F)c1`, the “activation, negative = inhibition” value was 1.48%.

In the case of `COC(=O)c1ccc(N2CCOCC2)c(NC(=O)c2ccc3c(c2)OCCO3)c1`, the “activation, negative = inhibition” value was 3.46%.

With `Cc1noc(C)c1CCC(=O)N1CCCC(CO)(Cc2ccccc2)C1` (stereo not given), the Potency was 3550 nM (active).

In the case of `C/C(=N\Nc1ccc(S(N)(=O)=O)cc1[N+](=O)[O-])c1cccs1`, the “activation, negative = inhibition” value is 8.35%.

As to `Cc1ccc(C(=O)CSc2nc3ccccc3c(=O)n2N)o1`, the Potency was 3550 nM (active).

As to `COc1ccc(C(=O)OCC(=O)c2cc(C)n(CC3CCCO3)c2C)cc1[N+](=O)[O-]` (stereo not given), the “activation, negative = inhibition” value is -3.62%.

`COc1cc(OC)cc(C(=O)NNC(=O)CCOc2ccccc2OC)c1`: the “activation, negative = inhibition” value was -1.58%.

Take `CCCOC(=O)Nc1ccccc1C(N)=O`: the “activation, negative = inhibition” value was 5.54%.

Consider `O=C(Nc1cccnc1)c1cccc(S(=O)(=O)N2CCCC2)c1`, for which the “activation, negative = inhibition” value is -2.29%.

Turning to `CCCCN1Cc2c(nc3cc(-c4ccccc4)[nH]n3c2=O)C1=O`, the “activation, negative = inhibition” value is -6.04%.

With `Cc1ccc2oc(=O)c3cnn(CC(=O)N(Cc4ccco4)C4CCCCC4)c3c2c1`, the “activation, negative = inhibition” value was 1.23%.

`Cc1ccc(O)c(CNc2nc3ccccc3[nH]2)c1`: the “activation, negative = inhibition” value is 6.94%.

With `CSCCC(NC(=O)c1ccccc1)C(=O)N1CCCCCCC1` (stereo not given), the “activation, negative = inhibition” value was -7.23%.

Regarding `O=C1C=C(c2cccc(Br)c2)C[C@@H](c2ccc(F)cc2)C1`, the “activation, negative = inhibition” value is -7.46%.

Consider `O=C(N/N=C/c1ccco1)c1ccc(C(=O)N/N=C/c2ccco2)o1`, for which the “activation, negative = inhibition” value is -1.12%.

With `Cc1cccc(C)c1OC(=O)CSc1nnc(-c2ccccc2)o1`, the “activation, negative = inhibition” value was 6.16%.

On to `CCOc1ccc(N2C(=O)CSC2=NC#N)cc1`, for which the “activation, negative = inhibition” value is -2.64%.

Consider `O=[N+]([O-])c1ccc2c(c1)Nc1nc3ccccc3nc1N2`, for which the “activation, negative = inhibition” value was -2.05%.

Consider `c1c2c(cc3sc(N4CCCCC4)nc13)OCCO2`, for which the Potency is 355 nM (active).

Turning to `COc1ccc(/C=N/Nc2ccccc2C(=O)O)cc1`, the Potency was 89.1 nM (active).

On to `CCOC(=O)Cn1nnnc1C`, for which the “activation, negative = inhibition” value is -2.92%.

Consider `COc1ccc(-c2noc(COc3ccc(Cl)c(C)c3)n2)cc1`, for which the “activation, negative = inhibition” value is 2.26%.

Take `Cc1cc2nc(C)n(CCCNC(=O)Nc3ccccc3)c2cc1C`: the “activation, negative = inhibition” value was -2.07%.

In the case of `COc1ccccc1CNC(=O)CCCN1C(=O)NC2(CCCC2)C1=O`, the “activation, negative = inhibition” value was -12.7%.

Take `O=C(CCNC(=O)c1ccccc1)Nc1nc2ccccc2s1`: the “activation, negative = inhibition” value is 23%.

On to `COCCn1c(C)cc(C(=O)COC(=O)CNC(=O)c2ccco2)c1C`, for which the “activation, negative = inhibition” value was -4.5%.

`Cc1ccc2nc(-c3ccc(SCC(=O)Nc4cc(C)on4)nc3)[nH]c2c1`: the Potency is 3980 nM (active).

On to `O=C(CSC(=S)N1CCCCC1)c1c(F)cccc1F`, for which the Potency was 1410 nM (active).

As for `COc1cc2ccccc2cc1C(=O)Nc1ccccc1C`, the “activation, negative = inhibition” value is 5.13%.

In the case of `COc1ccccc1C(CNC(=O)c1ccc(C)c(S(=O)(=O)N2CCCCC2)c1)N(C)C` (stereo not given), the “activation, negative = inhibition” value is -2.47%.

For `O=C(OC1CCCCC1=O)c1cccc(S(=O)(=O)NCc2ccccc2)c1` (stereo not given), the “activation, negative = inhibition” value is 8.23%.

On to `CN(CC(=O)Nc1ccc(F)cc1)CC(=O)N1CCCCC1`, for which the “activation, negative = inhibition” value was -1.1%.

On to `CCCCc1ccc(NS(=O)(=O)c2cccc(C(=O)N3CCCN(C)CC3)c2)cc1`, for which the “activation, negative = inhibition” value is -0.577%.

In the case of `COc1cccc(/C=C/C(=O)Nc2ccc3c(c2)OCCO3)c1`, the Potency was 1260 nM (active).

With `C=CCNC(=O)c1ccc2c3n(nc2c1)-c1ccc(C)cc1CO3`, the Potency is 891 nM (active).

For `COc1ccc(C(=O)N/N=c2\oc3ccccc3cc2C(N)=O)cc1`, the “activation, negative = inhibition” value was 11%.

For the molecule `Cc1ccc(-c2nc3c(cnn3-c3ccccc3)c(=O)o2)cc1`, the “activation, negative = inhibition” value is -6.29%.

In the case of `CCc1nc(Nc2ccc(NC(C)=O)cc2)c2oc3ccccc3c2n1`, the “activation, negative = inhibition” value was 11.8%.

With `Cn1c(CN2CCOCC2)nc2cc(NC(=O)c3ccc(Cl)cc3)ccc21`, the “activation, negative = inhibition” value was -19.2%.
